We go through 101 compounds from PubChem BioAssay AID1259343 (VanderVen Lab, College of Veterinary Medicine, Cornell …, 2017).

For orientation: inhibition means the relative decrease from the control value, in per cent.

SMILES strings stand for the structures. The campaign covered roughly 6,200 compounds. About 2,900 (47%) were called active. The set was probably picked from earlier hits. Some of the results follow. Values without a mark were called inactive. No stated cut-off is given here; in the data, active means inhibition above about 50%; inactive means the rest.

The test can be described thus: Mycobacterium tuberculosis growth inhibition, primary screen (AID 1259343). The note with it: inhibition: at 10 µM, hits give high values; outcome: 10 uM.
Turning to `O=c1cc(C(F)(F)F)c2ccc(OS(=O)(=O)c3ccc(F)c(F)c3)cc2o1`, the inhibition was 1.62%.
The result for `Nc1nc(-c2ccc(F)cc2F)cs1` reads 33.6%.
To `COc1ccc(NCc2nn(CC(=O)c3ccc(Br)cc3)c3[n+]2CCCCC3)cc1` belongs 17.7%; to `CC(C)(C)c1ccc2c(c1)OCC(C(=O)Nc1nc(-c3ccncc3)cs1)O2` (stereo unspecified), 84.6% (active); to `S=c1ccss1`, 101% (active).
Consider `FC(F)(F)c1ccnn1-c1nc(-c2ccc(Br)cc2)cs1`, for which the inhibition is 16.4%.
The result for `O=C1NC(C2=Cc3cc(Cl)ccc3OC2)Nc2ccccc21` (stereo unspecified) reads 0.99%; that for `CCOc1ccc(-c2ccc(=O)n(Cc3ccc(F)cc3)n2)cc1`, 90.8% (active).
To `CCN(CC)C(=O)N1CCN(c2ccc(Nc3ccnc4cc5ccccc5cc34)cc2)CC1` belongs -24.5%; to `FC(F)Oc1ccc(-c2csc(=Nc3cccnc3)n2C2CC2)cc1`, 80.6% (active).
To `O=S(=O)(Nc1cccc(F)c1)c1cc(Br)ccc1Br` belongs 29.6%; to `CSc1ccc(NC(=O)CC2(C(=O)O)CCCC2)cc1`, 85.9% (active).
With `Cc1cccc(NC(=O)/C=C/C2=C(Cl)c3ccccc3S2(=O)=O)c1C`, the inhibition was 102% (active).
The result for `CN(C)C(=O)N1CCN(c2cc(-c3ccccc3)c3ccccc3n2)CC1` reads 30.6%; that for `N#Cc1nc(COc2ccc(Br)cc2)oc1NCCCn1ccnc1`, 62.4% (active).
With `NC(=O)CSc1ccc(-c2cccc(CN3CCOCC3)c2)cc1`, the inhibition was 54.4% (active).
To `COc1ccccc1OCCCN1C(=O)C2(OCCCO2)c2ccccc21` belongs 40.7%.
To `O=C(CSc1ncnc2c1nnn2-c1ccc(F)cc1)OCc1ccccc1` belongs 2.43%.
The result for `COc1ccc(NC(c2ccccn2)c2oc(CO)cc(=O)c2O)cc1` (stereo unspecified) reads 84.2% (active).
Take `Fc1ccc(CSc2ncnc3c2nnn3Cc2ccccc2F)cc1`: the inhibition was -32.2%.
As to `Cc1ccc(CNc2nc3c(s2)CCCC3)cc1`, the inhibition is 74% (active).
To `CCOc1ccc2ccccc2c1C(=O)Nc1cc(C)nn1-c1nc(C)cc(=O)[nH]1` belongs 101% (active).
As to `c1cc(NC2CCCCCCC2)cc(-c2cnco2)c1`, the inhibition was 71.3% (active).
Regarding `O=[N+]([O-])c1nn(-c2ccc3c(c2)OCCO3)n(O)c1=NC1CCCCCC1`, the inhibition is 62.8% (active).
To `COc1cc(C(=O)N2CCOC(COc3cccc(C(F)(F)F)c3)C2)ccc1F` (stereo unspecified) belongs 62.2% (active); to `O=C(NCC1CCCC1)c1csc(Br)c1`, 95.4% (active).
The result for `Cc1cnc(NC(=O)c2ccc(N(C)C3CCCCC3)cc2)s1` reads 45.9%; that for `Cc1cc(=O)[nH]c(SCc2cc(-c3ccco3)on2)c1C#N`, 20.5%.
Regarding `CCCCCCSC1=C(C#N)C(=O)NC(CO)S1` (stereo unspecified), the inhibition was 98.9% (active).
The result for `O=C(C1CC1)N1CCC(NCc2ccc(-c3cccc(Br)c3)s2)CC1` reads 44.8%; that for `COc1cccc(Nc2nc(C(N)Cc3ccc(Cl)cc3)cs2)n1` (stereo unspecified), 80.4% (active).
To `CC(NC(=O)c1cc(C2CC2)on1)c1cc(Cl)ccc1Cl` (stereo unspecified) belongs 56.5% (active); to `Cc1ccc(-c2cc(C(=O)N(CCN(C)C)Cc3ccccc3)n(-c3ccccc3)n2)cc1C`, 27.2%.
To `O=C(NCc1ccc(OC(F)F)cc1)c1cnccn1` belongs 85.3% (active); to `Cc1cc(NS(=O)(=O)c2cc(Cl)ccc2Cl)no1`, 43.7%; to `CCCc1cc(NCc2cccnc2)n2ncc(-c3ccccc3)c2n1`, 13.7%.
With `N#Cc1c(NC(=O)CC2(CC(=O)O)CCCC2)sc2c1CCCC2`, the inhibition result was “inactive”.
The result for `Cc1ccc(C=NNC(=S)NC2CCCCC2)o1` reads 101% (active).
The result for `Cc1ccc(C(=O)NC(C)C23CC4CC(CC(C4)C2)C3)s1` (stereo unspecified) reads 93.3% (active); that for `COc1ccc(C(=O)C=Cc2cccc(O)c2)cc1F`, 87.2% (active); that for `O=C(Nc1ccc2c(c1)Cc1ccccc1-2)c1ccco1`, 90% (active).
To `O=C1CCCC2=C1C(c1cccs1)n1ncnc1N2` (stereo unspecified) belongs -18.9%.
For the compound `CC(C)(C)c1ccc(OCCCC(=O)NCc2cn[nH]c2)cc1`, the inhibition was 88% (active).
To `CS(=O)(=O)Nc1ccc([N+](=O)[O-])cc1Oc1ccccc1` belongs 24.9%.
Turning to `CSc1nc2cc(NC(=S)NC(=O)c3ccccc3)ccc2s1`, the inhibition is 91.3% (active).
To `O=S(=O)(NCc1ccc(Cl)cc1)N1CCCCCC1` belongs 10.6%.
To `CCc1ccc(CN(C)C(=O)c2cc(COc3cncc(Cl)c3)on2)cc1` belongs “inactive”; to `CC(C)C(=O)N1CCC1(C)C(=O)Nc1ccc(-n2cccc2)cc1` (stereo unspecified), 92.6% (active).
To `Cc1ccc(Oc2ncccc2CNc2ncccn2)c(F)c1F` belongs 23.9%; to `CC(C)C(=O)Nc1sc2c(c1-c1nc3ccccc3s1)CCN(C)C2`, 85.9% (active).
As for `Fc1ccc(NN=Cc2ccc3c(c2)OCO3)c(F)c1`, the inhibition was 81.8% (active).
The result for `CN(Cc1nc2ccccc2s1)C(=O)CCc1nnc(CCc2c[nH]c3ccccc23)o1` reads 22.7%.
The result for `Clc1ccc(NN=Cc2ccccn2)cc1Cl` reads 14.1%; that for `CCOC(=O)c1ccc(NC(=O)CSc2nc(=O)n3ccccc3n2)cc1`, 90.4% (active).
To `C(=Nn1c(-c2ccc3c(c2)OCCO3)csc1=NC1CCCCC1)c1cccnc1` belongs 9.36%; to `CC(Oc1ccc(Cl)cc1Cl)c1nc(-c2ccncc2)no1` (stereo unspecified), 43.3%; to `CC(=NNc1ncc(Cl)cc1Cl)c1ccc(Cl)s1`, 30.7%.
With `Cc1ccccc1-n1cc(CN(C)Cc2nc(-c3ccccc3)no2)cn1`, the inhibition is 86% (active).
To `CCCC1CCCN(C(=O)c2cc3ccccc3cc2O)CC1` (stereo unspecified) belongs 23.5%; to `CCOC(=O)c1ccc(N2CN=c3sc(=Cc4ccccc4)c(=O)n3C2)cc1`, 88.9% (active); to `Cc1ccc(Cc2nsc(N3CCN(c4cccc(C(F)(F)F)c4)CC3)n2)cc1`, 24.1%.
To `N#Cc1ccc(NC(=O)NCc2cccs2)cc1Cl` belongs 48.4%; to `Cn1c(=O)c([N+](=O)[O-])c(N2CCN(Cc3ccc(Cl)cc3Cl)CC2)c2ccccc21`, 40.7%.
The result for `Cc1ccc2c(c1)C1CN(C)CCC1N2C(=O)NCC1CCCC1` (stereo unspecified) reads 45.5%.
On to `Cc1ccc2nc(C3CCN(c4nncc(-c5ccc(Cl)cc5)n4)CC3)[nH]c2c1`, for which the inhibition was 37.6%.
In the case of `Cc1ccc(-c2cnn3c(NCCOCCO)cc(C(C)(C)C)nc23)cc1`, the inhibition is -3.38%.
To `CSC1(CNc2ccc(Br)cn2)CCOCC1` belongs 57.5% (active); to `Cc1ccccc1CCC1CCCN(Cc2nnc(-c3ccco3)o2)C1` (stereo unspecified), 2.39%; to `ClC1(Cl)CC1Cn1c(Cc2ccccc2)nc2ccccc21` (stereo unspecified), 25.7%.
For `O=c1ccc(-c2ccc3c(c2)OCO3)nn1Cc1cccc2ccccc12`, the inhibition is -9.21%.
Turning to `COc1ccccc1CC(=O)NC1CCSc2ccccc21` (stereo unspecified), the inhibition was -22.7%.
To `O=C1CNC(=S)N1c1ccc(Cl)cc1` belongs -2.04%; to `Nc1[nH]n(-c2ccccc2)c(=O)c1N=Nc1ccc2ncsc2c1`, -3.23%.
To `O=C(c1ccc(Cl)cc1)c1c(O)cc(-c2ccc(Cl)cc2)oc1=O` belongs 84% (active); to `CN(C)c1ccc2cc(NC(=O)C3CC(=O)N(C4CCCC4)C3)ccc2n1` (stereo unspecified), 87.7% (active).
To `O=C1CC(c2ccc(O)cc2)Oc2ccccc21` (stereo unspecified) belongs 72.9% (active); to `N#Cc1cccc(CN2CCN3C(C(=O)Nc4ccc(-n5cccn5)cc4)=COC3=NC2=O)c1`, 85.8% (active); to `CC(C(N)=O)N1CCC(c2nc3cc(Cl)ccc3s2)CC1` (stereo unspecified), 38%.
For `O=C(Nc1ccc(Oc2ccccc2)cc1)C1CC(=O)N(C2CC2)C1` (stereo unspecified), the inhibition was 66.1% (active).
The result for `C=CCC(=O)N1CCC(C(=O)Nc2ccc(-c3cccc(C)c3)cc2)CC1` reads 91.9% (active); that for `N#Cc1cccc(NC(=O)C2C3CC4CC(C3)CC2C4)c1` (stereo unspecified), 28.5%.
To `O=C(CCS(=O)(=O)c1ccccc1F)Nc1ccc(I)cc1` belongs 80.2% (active); to `CCCc1cnc(Nc2nc(C(N)Cc3ccc(C(F)(F)F)cc3)cs2)nc1` (stereo unspecified), 50.7% (active); to `COc1cccc(-c2cnnc(NCc3ccccc3OC)n2)c1`, 21.6%.
As for `O=C(NS(=O)(=O)C1CCCC1)c1ccc(F)c(F)c1`, the inhibition is 25.9%.
The result for `Cn1nnc2c(Nc3ccc(OC(F)F)cc3)ncnc21` reads 72% (active); that for `Cc1[nH]n(-c2ccccc2)c(=O)c1N=Nc1c(C)n(C)n(-c2ccccc2)c1=O`, 94.3% (active).
The result for `CCCOc1ccc2c(c1)OCC(C(=O)Nc1cnn(C)c1)=C2` reads -4.68%.
The result for `CCC(C)[C@H]1O[C@]2(CC[C@@H]1C)C[C@@H]1C[C@@H](C/C=C(\C)[C@@H](OC3C[C@H](OC)C(O[C@H]4C[C@H](OC)[C@@H](O)[C@H](C)O4)[C@H](C)O3)[C@@H](C)/C=C/C=C3\CO[C@@H]4[C@H](O)C(C)=C[C@@H](C(=O)O1)[C@]34O)O2` (stereo partly specified) reads 67.3% (active).
Regarding `O=C(NC12CC3CC(CC(C3)C1)C2)c1cccs1`, the inhibition was 98.1% (active).
The result for `O=C(Nc1nccs1)c1ccc(COc2ccc(F)cc2)o1` reads 29.5%; that for `O=C(Nc1ccc(Oc2ccccc2F)cc1)C1CCN(C(=O)C2CC23CCC3)CC1` (stereo unspecified), 91.3% (active).
To `O=C(Cc1cc(-c2cc3ccccc3o2)on1)N1CCCc2ccccc21` belongs 66.9% (active).
The result for `CCSc1nnc(-c2ccc(Cl)cc2Cl)o1` reads 100% (active); that for `CC(C)c1nc(SCC(=O)N(C)CCOc2ccc(Cl)cc2)n[nH]1`, 34.8%.
For the compound `CONC(=O)c1oc2c(ccc3ccccc32)c1C`, the inhibition was 21.5%.
Turning to `CN1CCN(CC(O)COc2ccc(C34CC5CC(CC(C5)C3)C4)cc2)CC1` (stereo unspecified), the inhibition was 101% (active).
To `Cc1ccc(NNC2CC(=O)N(N(C)C)C2=O)cc1` (stereo unspecified) belongs 78.2% (active); to `Fc1ccccc1-n1cc(-c2ccnc(NC3CCC3)n2)cn1`, 20.1%; to `OCc1cc(-c2cc3ccccc3o2)on1`, 8.03%.
The result for `O=C(Nc1ccc(Oc2ccccc2)nc1)C1CCN(C(=O)c2cnsn2)CC1` reads 93.8% (active).
